Test results reported in PubChem BioAssay AID940 (Emory University Molecular Libraries Screening Center, 2007).
Several values for one entry are separate records, joined by “and”; a condition that tells them apart may be missing. Equal values may be shown once. Hit rate of the full screen: of about 260,000 compounds, about 2,200 (0.85%) were called active. What follows is part of a selection rich in actives, with near analogues and random picks from the rest. A number with no mark means an inactive call.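 Rule for the calls: active = compounds whose cAMP rise, as percent of the full-agonist control response, exceeds 60; inactive = the rest.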

Target: Prostaglandin E2 receptor EP2 subtype (Homo sapiens) (UniProt P43116)
Sequence (P43116 whole entry, looked up): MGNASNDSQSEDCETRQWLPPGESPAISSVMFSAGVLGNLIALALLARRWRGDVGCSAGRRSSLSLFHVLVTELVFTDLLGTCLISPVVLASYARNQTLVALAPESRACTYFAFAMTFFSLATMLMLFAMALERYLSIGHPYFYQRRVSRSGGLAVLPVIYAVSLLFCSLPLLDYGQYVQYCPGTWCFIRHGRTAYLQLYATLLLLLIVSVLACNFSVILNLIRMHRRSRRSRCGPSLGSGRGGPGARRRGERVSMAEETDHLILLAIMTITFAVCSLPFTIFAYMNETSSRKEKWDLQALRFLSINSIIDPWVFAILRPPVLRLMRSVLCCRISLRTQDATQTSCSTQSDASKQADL
Experiment: EP2 receptor modulators, cAMP readout, primary screen, cell-based, HTRF cAMP, PGE2 stimulation (AID 940);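 note: rat C6 glioma line stably carrying human EP2 under a CMV promoter; the protocol text gives 20 µM as final concentration; 100% = response of wells given 1 µM PGE2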
Settings: EP2-expressing cells, cAMP HTRF FRET, PGE2 co-stimulation; at 25 µM; active compounds read high

Row | Compound | induction
1 | CC(=O)Nc1ccc(NC(=O)CN2CCCC(C)C2)c(Cl)c1 (configuration not stated) | -9.9%
2 | C/C(=N\NC(=S)NC(C)C)c1ccc(C(C)(C)C)cc1 | 8.13%
3 | COc1ccc(OC)c(CC(=O)N2CCC(c3ccc4c(c3)OCO4)CC2)c1 | -2.54%
4 | Cc1c(CN(C)C(=O)CSc2nc(-c3cccs3)cc(C(F)(F)F)n2)cnn1C | 9.94%
5 | CC1(C)CC2CC(C)(CN2C(=O)c2ccc(Cl)cc2)C1 (configuration not stated) | -5%
6 | C#CCSc1nnc(-c2sc3ccccc3c2Cl)o1 | 40.2%
7 | O=C(CSc1nc2ccccc2c(=O)n1Cc1ccco1)Nc1ccccc1Cl | 67.4% (active)
8 | CCC(c1nnnn1C1CCCC1)N(Cc1cccs1)Cc1cc2cccc(C)c2[nH]c1=O (configuration not stated) | 46.6%
9 | Cc1cc2c(cc3c(=O)n(CC(=O)N(Cc4ccncc4)C4CC4)nc(C)n32)s1 | 41.2%
10 | O=C(N/N=C/c1ccc(OCc2ccccc2)cc1)c1ccc(O)cc1 | -46.8%
11 | CN(C(=O)C1CCCCC1)c1nc(-c2ccc(Cl)cc2)cs1 | -0.87%
12 | Nc1nc(Br)c2ccccc2c1-c1ccc(F)cc1 | 62% (active)
13 | COc1ccc2cc(C#N)c(SCC(=O)Nc3ccccc3Br)nc2c1 | 66.9% (active)
14 | CCOc1ccc(NC(=O)CSc2ncnc3c2sc2ccccc23)cc1 | 78.8% (active)
15 | O=C(Nc1nnc(SCC(=O)N2CCCCC2)s1)c1ccco1 | -9.97%
16 | CCOC(=O)C1CCN(C(=O)Nc2c[nH]c3ccc(OC)nc3c2=O)CC1 | -39.3%
17 | Cc1ccc(C(=O)c2c(NC(=O)c3ccccc3)sc(C)c2C)cc1 | 8.95%
18 | O=c1oc2ccccc2cc1-c1csc(Nc2cccc(O)c2)n1 | -123%
19 | CC(=O)c1ccc2c(c1)c1ccccc1n2CC(C)C | 66.9% (active)
20 | Cc1ccc(CC(=O)NCc2ccco2)cc1 | 8.03%
21 | COc1ccc(-c2nc(SCC(=O)O)n[nH]2)cc1 | -21.9%
22 | COc1cccc(NC(=O)c2ccccc2SC)c1 | 61.4% (active)
23 | CCOc1ccc2nc(Nc3nc(C)c(C(C)=O)c(C)n3)nc(C)c2c1 | -18.1%
24 | CC1(C)C2CCC1(C)C(OC(=O)c1ccc(O)cc1)C2 (configuration not stated) | 67.5% (active)
25 | CCn1c2cc(C)sc2c2cnn(CC(=O)Nc3ccc(F)cc3)c(=O)c21 | -32.1%

Row | Compound | induction
26 | O=C(Cn1nc(-c2cccnc2)oc1=O)N1CCCC1 | -282%
27 | CCn1c(SCC(=O)Nc2ccc(C(=O)OC)cc2)nnc1-c1cccnc1 | -7.67%
28 | Cc1nn2c(NCc3cccnc3)c3c(nc2c1-c1cccs1)CCC3 | -40.8%
29 | CCN(CC)c1nc2c(c(=O)n(C)c(=O)n2C)n1Cc1ccc(C)cc1 | -126%
30 | CN(C)CCCn1c(SCCN2C(=O)c3ccccc3C2=O)nc2ccccc2c1=O | -26%
31 | CCn1c(SCC(=O)Nc2cccc3ccccc23)nc2c1c(=O)n(C)c(=O)n2C | -26.4%
32 | CC(=O)C1CC(CC(=O)N[C@H](Cn2nnc3ccccc32)C(C)C)C1(C)C (some centres not stated) | -25.1%
33 | Cc1ccc(CN(Cc2cc3cc4c(cc3[nH]c2=O)OCCO4)Cc2nnnn2C2CCCC2)cc1 | 2.08%
34 | CC1CCCCN1CC(=O)NCc1ccc2c(c1)OCO2 (configuration not stated) | 8.14%
35 | CCOc1ccc(NC(=O)CSc2nc(C(C)C)nc3ccccc23)cc1 | 10.4%
36 | Cc1ccc(/C=N/NC(=O)CSc2ccccn2)o1 | -4.32%
37 | Cc1ccc2[nH]c(=O)c(C(c3nnnn3Cc3ccc(F)cc3)N3CCCC3)cc2c1 (configuration not stated) | -4.96%
38 | Cc1ccc(-c2nsc3c(SCC(=O)N(C)C4CCCCC4)ncnc23)cc1 | 34.6%
39 | CN(C)c1ccc(/C=N/N(Cc2ccccc2)c2ccccc2)cc1 | 23.9%
40 | NC(=O)COc1ccc(C23CC4CC(CC(C4)C2)C3)cc1 | 87.8% (active)
41 | Cc1ccc(-n2c(SCC(=O)Nc3ccc4c(c3)OCO4)nnc2-c2ccoc2C)cc1 | 64.9% (active)
42 | Cc1ccccc1N(C(=O)c1ccco1)C(C(=O)NC1CCCC1)c1ccco1 (configuration not stated) | 15%
43 | COC(=O)c1ccc(S(=O)(=O)N(CCO)Cc2ccccc2)n1C | -22.6%
44 | COc1cc(CN2CCN(C(=O)c3cc(OC)c(OC)c(OC)c3)CC2)cc(OC)c1O | -32.7%
45 | C=CCNc1nc(-c2sc(NC(=O)c3ccccc3)nc2C)cs1 | -131%
46 | O=c1[nH]c2ccc(S(=O)(=O)N3CCCC(c4ccccc4)C3)cc2[nH]1 (configuration not stated) | -114%
47 | CCN(CC)C(=O)CSc1nc2ccccc2c(=O)n1-c1ccccc1 | -15.6%
48 | COCCNC(=O)Cn1nc2c(C)cc3cc(C)cc(C)c3n2c1=O | -32.1%
49 | O=C(NCc1nc(-c2cccnc2)n[nH]1)C(c1ccccc1)C1CCCCC1 (configuration not stated) | 24.6%
50 | COC(=O)CSc1nc2c(c(C3CC=CCC3)c1C#N)CCC2 (configuration not stated) | 68.1% (active)

Row | Compound | induction
51 | CCOC(=O)C1=C(CN2CCc3ccccc32)NC(=O)NC1c1ccc(Cl)cc1 (configuration not stated) | 68.2% (active)
52 | O=C(c1cc2sccc2n1Cc1ccc(F)cc1)N1CCc2ccccc21 | 63% (active)
53 | Cc1ccc(C(=O)OC2CCCN(C)C2)cc1 (configuration not stated) | 11.9% and -29.7%
54 | Cc1cc(=O)[nH]c(SCC(N)=O)c1C#N | 24.2%
55 | COC(=O)c1sccc1NC(=O)COc1ccc(Cl)cc1 | 61.7% (active)
56 | COc1ccc(C(=O)N2CCc3cc(OC)c(OC)cc3C2c2ccccc2)cc1OC (configuration not stated) | 24.2%
57 | COc1ccc(Cc2n[nH]c(=S)n2C)cc1 | 25.4%
58 | O=c1cc(N2CCN(Cc3ccccc3)CC2)c(-c2ccccc2)n[nH]1 | -2.25%
59 | COc1cc(-c2nc3cnccn3c2NCC2CCCO2)ccc1O (configuration not stated) | -29.6%
60 | CCOC(=O)c1sc2nc(C)nc(SCC(N)=O)c2c1C | 9.11%
61 | CC(C)(C)Oc1ncc(Br)c(OC(C)(C)C)n1 | 31.4%
62 | O=C(NCc1ccco1)c1cc2sccc2n1Cc1ccc(F)cc1 | 41.1%
63 | COc1ccc(N2CCN(C(c3ccccc3)c3nnnn3Cc3cccs3)CC2)cc1 (configuration not stated) | 21.1%
64 | Cn1c(=O)sc2cc(S(=O)(=O)NC3(c4ccccc4F)CC3)ccc21 | -176%
65 | Cc1cc(NC(=O)CSc2nnc3c4c5c(sc4nc(C(C)C)n23)CCCC5)no1 | 0.87%
66 | CCOC(=O)c1c(-c2cccc(N)c2)cn2ccccc12 | -32.9%
67 | Cc1cc2nc(C(F)(F)F)cc(-c3cccs3)n2n1 | 19.1%
68 | COc1ccc(C(=O)N2CC3(C)CC2CC(C)(C)C3)cc1OC (configuration not stated) | -6.8%
69 | O=c1c2ccccc2c(-c2ccccc2)nn1-c1ccccn1 | 11.6%
70 | COc1cc(/C=C/C(=O)N2c3ccccc3Sc3ccc(C(F)(F)F)cc32)cc(OC)c1OC | 4.97%
71 | CCn1c2ccccc2c2cc(CC(N)=O)ccc21 | 13.3%
72 | COc1ccc(CNC(=O)CCSc2nc(-c3ccco3)cc(C(F)(F)F)n2)cc1OC | -21.3%
73 | CCOc1ccc2cc(C#N)c(SCC(=O)OC)nc2c1 | 47%
74 | CC(=O)c1ccc(S(=O)(=O)N2CCC(n3c(C)nc4cc(F)ccc43)CC2)cc1 | -40.5%
75 | COc1cc(C2C(C#N)=C(N)Oc3c2c(C)nn3-c2ccccc2)ccc1OCC#N (configuration not stated) | -22.9%

Row | Compound | induction
76 | COC(=O)c1sc2[nH]c(=S)n(N)c(=O)c2c1C | 78.1% (active)
77 | CCSc1nnc(-c2cc3c(s2)-c2ccccc2CC3)o1 | 63.3% (active)
78 | CCN1CCCC1CN(Cc1cc2cc(OC)c(OC)cc2[nH]c1=O)C(=O)Nc1ccccc1Cl (configuration not stated) | -41.6%
79 | Cc1ccc(C2(O)CCN(Cc3cccc(OCc4ccccn4)c3)CC2)cc1 | -1.87%
80 | O=C(c1ccn[nH]1)N1CCn2cc(C(F)(F)F)nc2C1 | -3.08%
81 | CN1CCN(C(c2ccccc2Cl)c2nnnn2C2CCCCC2)CC1 (configuration not stated) | -13.7%
82 | Cc1cc(C)nc(Nc2cc([N+](=O)[O-])ccc2C)n1 | -8.66%
83 | CC(=O)c1c(-c2ccccc2)c2ccccc2[nH]c1=O | 7.65%
84 | CC(C)NC(=S)N1CCN(C(c2ccccc2)c2ccccc2)CC1 | 21.2%
85 | Cc1cccc(Cn2c(SCCO)nc3c2c(=O)n(C)c(=O)n3C)c1 | 25.1%
86 | O=C(CCSc1nc(-c2ccco2)cc(C(F)(F)F)n1)NC1CCCCC1 | -7.93%
87 | CCOCCCNC(=O)CSc1ncnc2c1sc1nc3ccccc3cc12 | -36%
88 | Cc1ccc(NC(=O)c2c(NC(=O)CCC(=O)O)sc3c2CCCCC3)cc1 | 12.1% and -20.9%
89 | Cc1cc(C#N)c(SCC(N)=O)nc1-c1ccc(F)cc1 | 65.8% (active)
90 | CCC(c1nnnn1C1CCCC1)N(Cc1cccs1)Cc1cc2ccc(C)c(C)c2[nH]c1=O (configuration not stated) | 49%
91 | Cc1nc(N)[nH]c(=O)c1Oc1cccc(C(F)(F)F)c1 | 22.3%
92 | COC(=O)CSc1nnc(CSc2nc(C)cc(C)n2)n1-c1ccc(C)cc1 | -20.7%
93 | Cc1ccc(OCCCn2c(=O)oc3ccccc32)cc1 | -12.8%
94 | COC(=O)C1=C(C)N(C)C(C)=C(C(=O)OC)C1c1cccc(Br)c1 | 66.5% (active)
95 | CCCc1cc(-c2n[nH]c(=S)n2Cc2ccccc2)cs1 | 87.8% (active)
96 | CC(C(=O)N1CCC(n2nc(-c3ccco3)ccc2=O)CC1)c1ccccc1 (configuration not stated) | -23.1%
97 | CC(C)Cc1nc(N2CCOCC2)c(C#N)c2c1CCC2 | 64% (active)
